Experimental findings from PubChem BioAssay (NCI) are described below.

Holding throughout (test): NCI-60 one-dose screen, 48 h (100 = growth as untreated, 0 = no growth, -100 = all killed)
Common to all, as to conditions: 10 µM unless noted

Experiment [1] relates to NCI-H23 lung.
Experiment [2] deals with NCI-H226 lung.
The test system of experiment [3] is HOP-62 NSCLC.
The test system of experiment [4] is NCI-H460 lung.
In experiment [5] the test system is HOP-92 NSCLC.
The subject of experiment [6] is NCI-H522 lung.
Experiment [7] has as its system A549/ATCC NSCLC.
Experiment [8] has as its system 786-0 renal.
Experiment [9] concerns COLO 205 colon.
Experiment [10] has as its system DU-145 prostate.
Experiment [11] deals with K-562 leukemia.
Experiment [12] relates to MALME-3M melanoma.
Experiment [13] concerns MDA-MB-231 breast.
Experiment [14] has as its system RXF 393 renal.
The subject of experiment [15] is SF-268 CNS.
The subject of experiment [16] is SF-295 CNS.
Experiment [17] has as its system SF-539 CNS.
The subject of experiment [18] is UACC-257 melanoma.
Experiment [19] relates to M14 melanoma.

This is part of a sample that, as a whole, favours compounds with a hit. Of some 83,000 tested, about 20% had one in any assay.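 Compound tested at a single concentration for 48 hours in 96-well plates; a percent growth value below 10 was scored as active.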 Unmarked numbers belong to inactive results. Active and inactive are the calls of the source.

For the compound `COc1ccc(\C=N/N=C(N)/C(N)=N\N=C/c2ccc(OC)cc2)cc1`, the growth in experiment [1] was 95.6%; in experiment [2], 96.1%; in experiment [3], 97.8%; in [4], 108%; in [5], 92.5%; in experiment [6] it was 87.5%. In addition, the growth is 113% in experiment [7]; 123% in experiment [8]; 107% in experiment [9]; 113% in experiment [10]; 99.9% in experiment [11]; 106% in experiment [12]. The growth in [13] was 107%; in experiment [14], 96.9%; in experiment [15], 100%; in [16], 97.3%; in experiment [17], 92.7%; in experiment [18], 121%. The growth in experiment [19] was 111%.
Regarding `CCOC(=O)c1csc(NC(=O)COc2ccc(/C=C3\Oc4ccccc4C3=O)cc2)n1`, the growth in experiment [1] was 86.5%; in experiment [2] it was 108%; in [3], 72.6%; in experiment [4] it was 95.4%; in experiment [5], 102%; in [6], 55.1%. Further, the growth in experiment [7] is 88.7%; in experiment [8], 68.4%; in experiment [9] it was 112%; in [10], 114%; in [11], 62.7%; in [12] it was 109%. Further, the growth in experiment [13] is 81.7%; in experiment [14], 79.6%; in experiment [15] it was 88.3%; in [16], 102%; in experiment [17], 95.5%; in experiment [18], 87.9%. Also, the growth in [19] was 94.6%.
`Nc1nc(-c2ccc(Cl)cc2)nc2c1sc(=S)n2-c1ccccc1`: the growth is 48.8% in experiment [1]; 49.4% in [2]; 28.9% in experiment [3]; 9.12% (active) in experiment [4]; -19.3% (active) in experiment [5]; 56.4% in experiment [6]. The growth in [7] was 23.9%; in experiment [8] it was -52.9% (active); in experiment [9] it was 64.4%; in [10], 56.1%; in experiment [11], 41.1%; in experiment [12], -15.9% (active). Further, the growth in [13] is 34.7%; in [14], -2.61% (active); in experiment [15], 40.7%; in [16], 16.4%; in experiment [17], -20.7% (active); in experiment [18], 59.9%. In addition, in [19], the growth was 68.1%.
Turning to `CCCn1cc2c(=O)nc3sc(Cc4ccccc4)c(C)n3c2n1`, the growth in [1] was 103%; in experiment [2] it was 107%; in experiment [3], 102%; in experiment [4] it was 101%; in [5] it was 88.4%; in experiment [6], 75%. For the same compound, the growth in [7] is 83.5%; in [8] it was 99.1%; in experiment [9], 109%; in experiment [10] it was 104%; in [11], 77.5%; in [12], 112%. The growth was 99.3% in experiment [13]; 119% in experiment [14]; 94.8% in experiment [15]; 120% in experiment [16]; 99.7% in experiment [17]; 88.3% in experiment [18]. Also, in [19], the growth was 112%.
On to `C#CCOc1cccc(Nc2ncnc3cc(NC(=O)C=C)ccc23)c1`, for which the growth in experiment [1] was 30.3%; in experiment [2] it was 62.3%; in [3], 40.4%; in experiment [4] it was 16.1%; in [5], 12.3%; in experiment [6], -17.5% (active). Moreover, the growth was 29.7% in experiment [7]; 7.49% (active) in experiment [8]; 17.3% in [9]; 5.4% (active) in experiment [10]; 5.87% (active) in [11]; 33.9% in experiment [12]. Besides, the growth in [13] was 20.5%; in experiment [14], -17% (active); in experiment [15], 27.6%; in experiment [16], 45%; in experiment [17] it was 0.0579% (active); in [18], 25.3%. Moreover, the growth in experiment [19] is 13%.
As for `COC1=CC(c2ccc[nH]2)=N/C1=C\c1[nH]c(C)c(C(=O)OC(C)C)c1C`, the growth in [1] was -43.4% (active); in experiment [2], -27.4% (active); in [3], -21.4% (active); in [4], 0.0375% (active); in [5], -33% (active); in experiment [6], -58.2% (active). Also, the growth in [7] is -21.2% (active); in experiment [8] it was -41.9% (active); in experiment [9] it was -80.5% (active); in [10], 10.5%; in [11], 2.07% (active); in experiment [12], -74.3% (active). In addition, the growth in experiment [13] is -67% (active); in experiment [14], -17.7% (active); in [15], 6.34% (active); in experiment [16], -76% (active); in [17], -58.6% (active); in [18] it was -37.7% (active). Further, the growth in [19] was -67.5% (active).
Consider `O=C(O)CCN1C(=O)/C(=C/C(Cl)=C/c2ccccc2)SC1=S`, for which the growth in [1] is 21.3%; in experiment [2], 23.6%; in [3] it was 53.9%; in experiment [4], 16.6%; in experiment [5], 53.7%; in [6] it was 10.6%. Further, the growth in [7] is 44.8%; in experiment [8], 9.92% (active); in experiment [9] it was 13%; in experiment [10], 22.2%; in experiment [11], 14.5%; in experiment [12], 36.1%. Also, the growth in experiment [13] is 49.9%; in [14], -10.2% (active); in experiment [15], 26.5%; in experiment [16], 51.5%; in experiment [17], 10.2%; in experiment [18], 33.3%. For the same compound, in experiment [19], the growth is 10.3%.
Consider `Cc1cc(S(=O)(=O)/N=C(\N)n2nc(C)c(C)c2C)c(SCc2ccccc2)cc1Cl`, for which the growth in [1] is 54.6%; in experiment [2], 78.6%; in [3], 91.7%; in [4], 81.2%; in experiment [5], 50.3%; in experiment [6] it was 17.2%. Besides, the growth in experiment [7] was 52.9%; in [8], 77.2%; in experiment [9], 114%; in [10] it was 98.1%; in experiment [11], 30.9%; in experiment [12] it was 94.1%. Moreover, the growth in experiment [13] is 89.6%; in [14], 72.9%; in [15] it was 86.6%; in [16], 54.3%; in [17], 98.8%; in [18] it was 73.4%. Moreover, in [19], the growth is 74.6%.
